Experimental data taken from PubChem BioAssay (NCATS).
Inconclusive results are not listed. Calls of active or inactive are those of the source. The call rests on the fitted dose curve; in most records, active means well fitted inhibition curve with a large enough effect; inconclusive means small, poorly fitted or top-dose-only effect; inactive means flat fitted curve, though single readings scatter. Where a SMILES comes first, the peptide text is derived from it. [ ]: non-standard residue; d: D form. ξ: configuration not given here. ξPhe(βξ-Me) = CC(c1ccccc1)C(N)C(=O)O; GABA = NCCCC(=O)O

Experiments:
[1] = system: CRL-7250; assay: Cytotoxic Profiling of Annotated Libraries Using Quantitative High-Throughput Screening (AID 1296008); conditions: Five cell lines viability, CellTiter-Glo ATP luminescence, 48-72 h; max response: active compounds read low; on max response: on the % scale 0 is the no-effect control and ±100 the full control effect
In short: (§1)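 Cells exposed to compounds for 48 or 72 hr at 37 degrees Celsius. Viability read as ATP-coupled luminescence with CellTiter-Glo after 10 min at room temperature.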

[2] = system: HEK293; assay: as above; conditions: Five cell lines viability, CellTiter-Glo ATP luminescence, 48-72 h; max response: active compounds read low
In short: as §1

[3] = system: HaCat; assay: as above; conditions: Five cell lines viability, CellTiter-Glo ATP luminescence, 48-72 h; max response: active compounds read low
In short: as §1

[4] = system: KB-3-1; assay: as above; conditions: Five cell lines viability, CellTiter-Glo ATP luminescence, 48-72 h; max response: active compounds read low
In short: as §1

[5] = system: NIH3T3; assay: as above; conditions: Five cell lines viability, CellTiter-Glo ATP luminescence, 48-72 h; max response: active compounds read low
In short: as §1

[6] = system: HACAT; assay: qHTS assay to identify novel small-molecules to repurpose for Merkel cell carcinoma treatment (AID 1296009); conditions: MCC and control cell lines, CellTiter-Glo viability, 72 h; at 44.8 µM (top of the series) unless noted
In short: (§2)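 Dose-response viability screen; 72 hr exposure at 37 degree celsius; CellTiter-Glo added, 10 min room temperature, luminescence read; RLUs scaled between no-cell and DMSO wells.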

[7] = system: HEK293T; assay: as above; conditions: MCC and control cell lines, CellTiter-Glo viability, 72 h; series mostly up to 44.8 µM
In short: as §2

[8] = system: TAB165; assay: qHTS profiling for inhibitors of Plasmodium falciparum proliferation (AID 504749);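 further: 0% = DMSO vehicle and full inhibition = artemisinin control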; conditions: P. falciparum in erythrocytes, SYBR Green DNA, 72 h; series mostly up to 28.7 µM
In short: (§3)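 Each compound contacts P. falciparum-infected red blood cells for 72 h at 37 C; lysis buffer (Tris, EDTA, saponin, Triton X, SYBR Green I) is added and fluorescence measured next morning; values normalized to controls.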

[9] = system: W2; assay: as above; conditions: P. falciparum in erythrocytes, SYBR Green DNA, 72 h; series mostly up to 28.7 µM
In short: as §3
Further: nearly all actives have a fitted effect of over 60% in size.

C/C=C/C1=CC2=C(CO1)C(=O)[C@](C)(O)[C@H](OC(=O)c1c(O)cc(OC)c(O)c1C)C2
inactive: max response [1] 2.48% | outcome [2] | outcome [3] | outcome [4] | outcome [5] | outcome [6] inactive [at 17.4 µM] | Potency [7]

CC(=O)OCC(=O)O[C@@H]1[C@H]2[C@@H](OC(=O)c3ccccc3)[C@@H](C)C[C@]2(O)[C@H](OC(C)=O)C2(C)[C@H]3CC(C)(C)C(=O)[C@@H]3CC1(OC(C)=O)[C@@H]2OC(C)=O (some centres not stated)
inactive: max response [1] -0.187% | outcome [2] | outcome [3] | max response [4] 9.67% | outcome [5] | outcome [6] inactive [at 17.4 µM] | Potency [7]

COc1cc(/C=C/C(=O)OC2[C@H](O)CC(O)(C(=O)O)C[C@H]2O)ccc1O (some centres not stated)
inactive: max response [1] 3.9% | outcome [2] | outcome [3] | max response [4] 0.663% | max response [5] -0.19% | outcome [6] | Potency [7]

C[C@@H](O)[C@H](N)C(=O)N1CCC[C@H]1C(=O)N1CCC[C@H]1C(=O)N[C@H](C(N)=O)[C@@H](C)O (H-TPPT-NH2)
inactive: outcome [1] | outcome [2] | outcome [3] | outcome [4] | outcome [5] | outcome [6] inactive [at 9.27 µM] | outcome [7] inactive [at 9.27 µM]

O=C(c1ccc(F)cc1)C1CCN(CCn2c(=O)nc3n(c2=O)CCCC3)CC1
inactive: max response [1] 3.3% | outcome [2] | outcome [3] inactive; activator | max response [4] -0.742% | max response [5] -0.166% | outcome [6] inactive; activator | Potency [7]

C/C=C(\C)C(=O)O[C@@H](C)[C@H]1CC[C@]2(O)C3CCC4C[C@@H](OC5CC(OC)C(OC6CC(OC)C(OC7CC(OC)C(OC8OC(C)C(OC9OC(CO)C(O)C(O)C9O)C(OC)C8O)C(C)O7)C(C)O6)C(C)O5)CC[C@]4(C)C3[C@H](O)[C@@H](O)[C@]12C (some centres not stated)
inactive: max response [1] -8.84% | outcome [2] | outcome [3] | outcome [4] | outcome [5] | outcome [6] inactive [at 9.27 µM] | outcome [7] inactive [at 9.27 µM]

CC(C)CC1NC(=O)C(C(C)c2ccccc2)NC(=O)C(C(C)C)NC(=O)C(C)NC(=O)CCCNC(=O)C(Cc2c[nH]c3ccccc23)NC(=O)C(C)NC1=O (stereo not drawn) (cyclo([GABA]AV[ξPhe(βξ-Me)]LAW); configuration not given here)
inactive: max response [1] -5.31% | outcome [2] | outcome [3] | outcome [4] | max response [5] 3.96% | outcome [6] inactive [at 17.4 µM] | Potency [7]

COc1c2c(c(C)c3c1C(=O)OC3)O[C@@]1(C)C[C@@H](O)[C@]34O[C@](OC)(CC[C@]3(C)[C@H]1C2)OC4(C)C
inactive: outcome [1] | outcome [2] | max response [3] -1.6% | outcome [4] | max response [5] 2.2% | Potency [7]

CC(/C=C/C1(O)C(C)(C)CC(O)CC1(C)O)OC1OC(CO)C(O)C(O)C1O (configuration not stated)
inactive: outcome [1] | outcome [2] | max response [3] -8.69% | outcome [4] | outcome [5] | Potency [7]

CN1CC[C@@H](NC(=O)Nc2ccc(C#N)cc2)C[C@@H]1c1nc2ccccc2[nH]1
inactive: max response [1] -0.913% | outcome [2] | outcome [3] | max response [4] -8.77% | max response [5] 4.24% | outcome [6] | Potency [7]

C[C@]1(O)CC[C@@H]2C(C(=O)O)=CO[C@@H](O[C@@H]3O[C@H](COC(=O)c4ccc(O)cc4)[C@@H](O)[C@H](O)[C@H]3O)[C@@H]21
inactive: max response [1] 2.99% | outcome [2] | outcome [3] | max response [4] 9.39% | max response [5] 2.95% | outcome [6] inactive [at 17.4 µM] | Potency [7]

CC12CCC3c4ccc(O)cc4CCC3C1CCC2OC1OC(C(=O)O)C(O)C(O)C1O (configuration not stated)
inactive: outcome [1] | outcome [2] | max response [3] 2.12% | outcome [4] | max response [5] 1.3% | Potency [7]

CCCn1cnc2c(NCc3ccccc3)nc(N[C@H](CC)CO)nc21
inactive: max response [1] -7.86% | outcome [2] | max response [3] 0.198% | outcome [4] | outcome [5] | Potency [7]

CC[C@@H](c1ccc(F)c(F)c1)n1c(C(=O)OC)c(-c2ccno2)[nH]c1=S
inactive: max response [1] -7.34% | outcome [2] | outcome [3] | max response [4] 5.04% | outcome [5] | outcome [6] | Potency [7]

C[C@@H]1O[C@@H](O[C@H]2[C@H](O[C@H]3CO[C@@H](O[C@H]4CC[C@@]5(C)C(CC[C@]6(C)C5CC[C@]57OC[C@@]8(CC[C@](C)(CO)CC85)[C@H](O)C[C@]76C)C4(C)C)[C@H](O[C@@H]4O[C@H](CO)[C@@H](O)[C@H](O)[C@H]4O)[C@H]3O)O[C@H](CO)[C@@H](O)[C@@H]2O)[C@H](O)[C@H](O)[C@H]1O (some centres not stated)
inactive: max response [1] -17.3% | outcome [2] | max response [3] -3.02% | max response [4] 5.69% | max response [5] 2.44% | outcome [7] inactive [at 9.27 µM]

COc1c(OC2OC(CO)C(O)C(O)C2O)ccc(O)c1C(=O)OCc1ccccc1O[C@@H]1O[C@H](CO)[C@@H](O)[C@H](O)[C@H]1O (some centres not stated)
inactive: outcome [1] | outcome [2] | max response [3] 3.76% | outcome [4] | max response [5] -1.73% | Potency [7]

CC1=CC(=O)C2C(C)(C)CCCC2(C)C12CCC1(COC(=O)C1)O2 (configuration not stated)
inactive: max response [1] -1.45% | outcome [2] | outcome [3] | max response [4] 5.32% | max response [5] -3.33% | outcome [6] | Potency [7]

COC(=O)[C@@]1(C)CC[C@]2(C(=O)O[C@@H]3O[C@H](CO)[C@@H](O)[C@H](O)[C@H]3O)CC[C@]3(C)C(=CCC4[C@@]5(C)CC[C@H](O[C@@H]6O[C@H](C(=O)O)[C@@H](O)[C@H](O)[C@H]6O)C(C)(C)C5CC[C@]43C)[C@@H]2C1 (some centres not stated)
inactive: max response [1] -18.2% | outcome [2] | max response [3] -2.02% | max response [4] -0.321% | max response [5] 2.66% | outcome [7] inactive [at 9.27 µM]

C=C(C(=O)OC)C1CCC2(C)C(O[C@@H]3O[C@H](CO)[C@@H](O)[C@H](O)[C@H]3O)CC(=O)C(C)C2C1O (some centres not stated)
inactive: max response [1] 1.28% | outcome [2] | max response [3] -1.72% | outcome [4] | outcome [5] | Potency [7]

C=CC(C)(C)C12CC3C(=O)NC(Cc4cnc[nH]4)C(=O)N3C1Nc1ccccc12 (configuration not stated)
inactive: max response [1] -2.57% | outcome [2] | outcome [3] | outcome [4] | outcome [5] | outcome [6] | Potency [7]

OCc1ccccc1O[C@@H]1O[C@H](CO)[C@@H](O)[C@H](O)[C@H]1O
inactive: max response [1] -0.323% | outcome [2] | max response [3] -0.335% | max response [4] 6.41% | max response [5] -2.31% | Potency [7]

C(#Cc1cccc(CN2CCOCC2)c1)CCN1CCCCC1
inactive: max response [1] -3.48% | outcome [2] | outcome [3] | max response [4] 2.31% | max response [5] 1.81% | outcome [6] | Potency [7]

CC1=CC(=O)C2C(C)(C)CC(O)CC2(C)C1CO (configuration not stated)
inactive: max response [1] -38.7% | outcome [2] | max response [3] -3.16% | outcome [4] | max response [5] 2.39% | Potency [7]

COc1ccc2c3c1O[C@H]1C[C@@H](O)C=C[C@@]31CCN(C)C2
inactive: Potency [8] | Potency [9] | outcome [1] | outcome [2] | outcome [3] | outcome [4] | max response [5] -4.93% | outcome [6] | Potency [7]

C[C@@H]1O[C@@H](O[C@H]2[C@H](O)[C@@H](C(=O)O)O[C@@H](O[C@H]3CC[C@@]4(C)C(CC[C@]5(C)C4CC=C4C6CC(C)(C)CC[C@]6(C(=O)O)CC[C@]45C)C3(C)C)[C@@H]2O[C@@H]2O[C@H](CO)[C@@H](O)[C@H](O)[C@H]2O)[C@H](O)[C@H](O)[C@H]1O (some centres not stated)
inactive: outcome [1] | outcome [2] | outcome [3] | outcome [4] | max response [5] 1.81% | outcome [6] inactive [at 9.27 µM] | outcome [7] inactive [at 9.27 µM]
